Screening results (PubChem BioAssay)
HTR5A inv ctr = HTR5A inverse agonists in luminescence cell assay, primary screen, counter-screen for OPRM1-OPRD1 heterodimer inverse agonist project, full-deck HTS; AID 504634, 2011; hit rate 0.083% among 340,000; 5-hydroxytryptamine receptor 5A (Homo sapiens), P47898; HTR5A cell line, inverse agonism; inhibition, % at 9.3 µM; in the data active = inhibition mostly above about 23%, no sharp cut-off; inactive = mostly below about 18%
OPRM1-OPRD1 ag = agonists of OPRM1-OPRD1 heterodimerization, primary screen, cell-based, luminescence | hit rate 0.3% among 340,000 | cells | Mu-type opioid receptor (Homo sapiens) + Delta-type opioid receptor (Homo sapiens), … | AID 504326, 2011 | activation, % at 9.3 µM
HTR5A ag = HTR5A agonists in luminescence cell assay, primary screen, counter-screen for OPRM1-OPRD1 heterodimer agonist project, full-deck HTS. hit rate 0.61% among 340,000. activation, % at 9.3 µM. 5-hydroxytryptamine receptor 5A (Homo sapiens), P47898. cell-based; in the data active = activation mostly above about 9.5%, no sharp cut-off; inactive = mostly below about 7.6%
OPRM1-OPRD1 inv = inverse agonists of MOR-DOR heterodimerization, primary screen, cell-based, luminescence | hit rate 0.21% among 340,000 | Mu-type opioid receptor (Homo sapiens) + Delta-type opioid receptor (Homo sapiens), … | AID 504357, 2011 | inhibition, % at 9.3 µM | cell-based MOR-DOR heterodimer luminescence, inverse agonism; in the data active = inhibition above about 22%, passing the limit was not always enough
OPRM1-D1 ag cf = agonists of MOR-DOR heterodimerization, confirmation, cell-based, luminescence; shares compounds with OPRM1-OPRD1 ag; cells, luminescence complementation; activation, % at 9.3 µM; hit rate 45% among 830; AID 504904, 2011
HTR5A ag ctr2 = HTR5A agonists in cells, counter-screen for OPRM1-OPRD1 heterodimer agonist project, cell-based, luminescence. shares compounds with OPRM1-OPRD1 ag. HTR5A agonist counterscreen. activation, % at 9.3 µM. hit rate 8% among 830. AID 504905, 2011; in the data active = activation above about 17%
Of the large screens only hits and unclear results are named; the others gave an inactive call (follow-up assays come after a bar, where shown). Compounds with a hit are over-represented: about 1.1% of the library has one in this group of screens. Rule as the data show it, unless noted: active = activation above about 18%; inactive = the rest.

COc1ccc(-c2nc(CN3CCC(C(=O)NCC4CCCO4)CC3)c(C)o2)cc1OC (configuration not stated)	OPRM1-OPRD1 ag 30 | OPRM1-D1 ag cf 23 | HTR5A ag ctr2 inactive
Cc1cc(NC(=O)CN2CCc3ccccc3C2)nc2c1c(=O)oc1ccccc12	OPRM1-OPRD1 ag 517.6 | OPRM1-D1 ag cf inactive | HTR5A ag ctr2 inactive
O=S(=O)(c1c(Cl)cc(Br)cc1Cl)N1CCN(C(=S)NC2CC2)CC1	OPRM1-OPRD1 ag 85 | OPRM1-D1 ag cf 122 | HTR5A ag ctr2 inactive
COC(=O)c1cc2c(n1S(=O)(=O)c1ccc(C)cc1)C(=O)C(=O)c1[nH]cc(C(=O)OCc3ccccc3)c1-2	OPRM1-OPRD1 ag 21 | OPRM1-D1 ag cf 73 | HTR5A ag ctr2 inactive
CCOc1cc(/C=N/NC(=O)c2ccncc2)ccc1OC(=O)c1ccc([N+](=O)[O-])cc1	OPRM1-OPRD1 ag 45 | OPRM1-D1 ag cf inactive | HTR5A ag ctr2 inactive
O=C(Nc1cccnc1)c1sc(Nc2ccccc2F)nc1-c1ccccc1	OPRM1-OPRD1 ag 21 | OPRM1-D1 ag cf inactive | HTR5A ag ctr2 inactive
O=[N+]([O-])c1ccc(N2CCN(CCO)CC2)cc1Sc1nc2ccccc2[nH]1	OPRM1-OPRD1 ag 19 | OPRM1-D1 ag cf inactive | HTR5A ag ctr2 17
CCOC(=O)C1=C(CN2CC(C)CC(C)C2)NC(=O)NC1c1ccc2c(c1)OCO2 (configuration not stated)	OPRM1-OPRD1 ag 26 | OPRM1-D1 ag cf 24 | HTR5A ag ctr2 inactive
COc1ccc(OCC(O)CNC(C)c2ccccc2)cc1 (configuration not stated)	none
N#C/C(=C(/O)COC(=O)c1ccc(O)cc1)c1nc2ccccc2[nH]1	none
CC(=O)NCC1CCCN(Cc2cn(-c3ccccc3)nc2-c2ccc3c(c2)OCO3)C1 (configuration not stated)	none
OCC1(CCc2ccccc2)CCN(Cc2cccn2-c2cccnc2)CC1	OPRM1-OPRD1 ag 143.5 | OPRM1-D1 ag cf 384.5 | HTR5A ag ctr2 inactive
Fc1ccc(/C=C\c2nccc3c2[nH]c2ccccc23)cc1	OPRM1-OPRD1 ag 19 | OPRM1-D1 ag cf 33 | HTR5A ag ctr2 37
O=C(CSc1nnc(NC(=O)c2c(F)cccc2F)s1)NC1CC1	none
Cc1ccc(-c2nc(CS(=O)CC(=O)NCCCN3CCN(Cc4ccccc4)CC3)c(C)o2)cc1 (configuration not stated)	none
CC(C)[C@H](NC(=O)c1c(F)cccc1F)C(=O)Nc1cccc(Br)c1	OPRM1-OPRD1 ag 21.9 | OPRM1-D1 ag cf inactive | HTR5A ag ctr2 inactive
CN(C(=O)C1CCCO1)C1CCS(=O)(=O)C1 (configuration not stated)	none
CCOC(=O)C1=C(C)N(CCCCCC(=O)O)C(=O)NC1c1ccccc1OS(=O)(=O)c1ccc(C)cc1 (configuration not stated)	OPRM1-OPRD1 ag 57 | OPRM1-D1 ag cf inactive | HTR5A ag ctr2 inactive
NC(=O)Nc1ccc(C(=O)OCC(=O)Nc2cccc(S(=O)(=O)NC3=NCCCCC3)c2)cc1	none
CCCCNC(=O)CSc1nnc(-c2cccc(S(=O)(=O)N3CCOCC3)c2)o1	none
COc1ccc(C(=O)O)cc1NC(=S)NC(=O)c1ccc(-c2ccc(Cl)cc2)o1	none
C=CCn1c(O)c2ccc(C(=O)N=NC(=O)c3ccc(F)cc3)cc2c1O	none
COc1ccc(N2C(=S)N=C(Nc3ccccc3)C23CCCCC3)cc1	OPRM1-OPRD1 ag 29 | OPRM1-D1 ag cf inactive | HTR5A ag ctr2 inactive
CCCn1cc(CN2CCC(Cc3cccc(F)c3)(C(=O)OCC)CC2)c(C)n1	none
CN1CCN(c2ccc(NC(=O)c3ccc(-c4ccc(Br)cc4)o3)cc2)CC1	OPRM1-OPRD1 ag 345, HTR5A ag 17 | OPRM1-D1 ag cf 36 | HTR5A ag ctr2 inactive
CC[C@@H](C)[C@@H]1CN([C@@H](C)CN2CCC[C@H]2CN2C(N)=NC[C@@H]2Cc2ccccc2)C(=N)N1CCc1ccc(Cl)c(Cl)c1	none
CC/C(=N\NC(=O)c1nnn(-c2nonc2N)c1-c1cccc(OC)c1)c1ccc(C)cc1	none
Cc1ccccc1N(C(=O)c1ccccn1)C(C(=O)NCc1ccccc1)c1cccnc1 (configuration not stated)	none
